The values that follow come from PubChem BioAssay (EPA / NIEHS).

In experiment [1] the target is rat Serotonin, 5-Hydroxytryptamine Receptor (5HT), Non-Selective Binding, Htr1a (gene 24473) (UniProt P19327). Briefly: NVS_GPCR_r5HT_NonSelective: NovaScreen (NVS) G Protein-Coupled Receptor Assay for rat Serotonin, 5-Hydroxytryptamine Receptor (5HT), Non-Selective Binding (AID 2283295). The procedure, abridged: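 Radioligand displacement on rat cortical membranes, 1 h incubation, filter-based scintillation counting. Primary duplicates at 25 uM, actives retested in concentration series; loss of signal fitted against DMSO as baseline.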

The target of experiment [2] is human Opioid Receptor Mu (Opiate Mu), OPRM1 (gene 4988) (UniProt P35372). Description: NVS_GPCR_hOpiate_mu: NovaScreen (NVS) G Protein-Coupled Receptor Assay for human Opioid Receptor Mu (Opiate Mu) (AID 2283290).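 Note: hits lower bound tracer signal versus DMSO meaning displacement of the ligand.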 The procedure, abridged:
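Here, radioligand binding to CHO-extracted receptor was measured after 2.5 h using filter-based scintillation detection. Initial single-concentration screening used 25 uM in duplicate with plate controls; confirmed actives went to concentration-response testing.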

Experiment [3] addresses rat Adrenergic Receptor, Alpha 2 (Adra2), Non-selective Binding, Adra2a (gene 25083) (UniProt P22909). Briefly: NVS_GPCR_rAdra2_NonSelective: NovaScreen (NVS) G Protein-Coupled Receptor Assay for rat Adrenergic Receptor, Alpha 2 (Adra2), Non-selective Binding (AID 2283299). In short, it runs like this:
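Rat cortical membranes, radioligand competitive displacement read by filter-based scintillation counting 1.25 hours after dosing. Primary screen in duplicate at 25 uM; actives followed up in concentration series.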

Experiment [4] deals with rat Opioid Receptor, Non-selective Sodium (Na+) Binding, Oprm1 (gene 25601) (UniProt P33535). Description: NVS_GPCR_rOpiate_NonSelectiveNa: NovaScreen (NVS) G Protein-Coupled Receptor Assay for rat Opioid Receptor, Non-selective Sodium (Na+) Binding (AID 2283311). The procedure, abridged: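 Rat forebrain membranes, radioligand displacement with filter scintillation counting, 1.5 h incubation. Screened in duplicate at 25 µM; hits then run in concentration-response up to 50 µM; loss of binding fitted versus DMSO.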
rat Opioid Receptor, Non-selective Sodium (Na+) Binding, Oprm1 (gene 25601), sequence (P33535 whole entry, looked up): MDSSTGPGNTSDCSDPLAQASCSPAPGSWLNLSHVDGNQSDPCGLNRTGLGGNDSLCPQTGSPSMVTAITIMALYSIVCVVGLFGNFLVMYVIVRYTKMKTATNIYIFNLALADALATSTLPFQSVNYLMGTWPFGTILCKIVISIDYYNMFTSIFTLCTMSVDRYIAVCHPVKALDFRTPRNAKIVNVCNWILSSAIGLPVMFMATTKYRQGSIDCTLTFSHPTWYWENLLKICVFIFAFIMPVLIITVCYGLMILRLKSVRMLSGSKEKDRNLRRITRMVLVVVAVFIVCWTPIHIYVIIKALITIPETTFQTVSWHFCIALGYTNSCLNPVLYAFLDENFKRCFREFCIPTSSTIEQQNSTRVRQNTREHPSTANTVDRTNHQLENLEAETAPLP

The target in experiment [5] is rat Vasopressin 1 Receptor (V1), Avpr1a (gene 25107) (UniProt P30560). Briefly: NVS_GPCR_rV1: NovaScreen (NVS) G Protein-Coupled Receptor Assay for rat Vasopressin 1 Receptor (V1) (AID 2283316). In short, it runs like this:
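Radioligand binding on rat liver membranes, 1.5 h incubation, filter-based scintillation counting. Single 25 uM screen in duplicate; chemicals meeting threshold (e.g. 30% inhibition) run in concentration-response up to 50 uM.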

Experiment [6] addresses guinea pig Bradykinin Receptor B2 (BK2), BDKRB2 (gene 100135486) (UniProt O70526). Description: NVS_GPCR_gBK2: NovaScreen (NVS) G Protein-Coupled Receptor Assay for guinea pig Bradykinin Receptor B2 (BK2) (AID 2283292). The procedure, abridged:
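Radioligand displacement on guinea pig ileum membranes for 1 h, read by filter-based scintillation counting; loss of signal relative to DMSO. Compounds were screened in duplicate at 25 uM, and those passing the threshold were retested in concentration-response up to 50 uM.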

The target of experiment [7] is rat Adrenergic, Alpha 1A Receptor (Adra1A), Adra1a (gene 29412) (UniProt P43140). Briefly: NVS_GPCR_rAdra1A: NovaScreen (NVS) G Protein-Coupled Receptor Assay for rat Adrenergic, Alpha 1A Receptor (Adra1A) (AID 2283296). The procedure, abridged: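 Rat cortical membranes pretreated with chlorethyl clonidine; competitive radioligand displacement, 1 h. Filter-based scintillation counting. Primary screen in duplicate at 25 uM, actives followed in concentration series.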

The target of experiment [8] is rat Histamine Receptor (H3), Hrh3 (gene 85268) (UniProt Q9QYN8). Description: NVS_GPCR_rH3: NovaScreen (NVS) G Protein-Coupled Receptor Assay for rat Histamine Receptor (H3) (AID 2283303). In short, it runs like this:
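Rat forebrain membranes incubated 1 h with compound; radioligand displacement measured by filter-based scintillation counting. Single-concentration duplicates at 25 µM, then concentration-response up to 50 µM, relative to DMSO.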

In experiment [9] the target is rat Neurokinin-3 Receptor (NK3), Tacr3 (gene 24808) (UniProt P16177). Briefly: NVS_GPCR_rNK3: NovaScreen (NVS) G Protein-Coupled Receptor Assay for rat Neurokinin-3 Receptor (NK3) (AID 2283310). In short, it runs like this:
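Rat cortical membranes; radioligand binding with filtration and scintillation counting, 2 h after dosing. Primary screen in duplicate at 25 uM, then concentration-response up to 50 uM; loss of binding signal relative to DMSO.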

Experiment [10] addresses rat Neonicotinoid receptor (NNR), Chrna7 (gene 25302) (UniProt Q05941). Description: NVS_LGIC_rNNR_BungSens: NovaScreen (NVS) Ligand-Gated Ion Channel Assay for rat Neonicotinoid receptor (NNR) (AID 2283315). In short, it runs like this: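 Radioligand displacement binding on rat cortical membranes, 2.5 h incubation, filtration and scintillation counting. Loss of specific binding fitted relative to DMSO.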

A further experiment concerns the target Adra2b (gene 24174) (UniProt P19328). Description: NVS_GPCR_rmAdra2B: NovaScreen (NVS) G Protein-Coupled Receptor Assay for hybird cells Adrenergic, Alpha 2B Receptor (Adra2B) (AID 2283306). In short, it runs like this:
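Radioligand filter-binding assay on membrane proteins from neuroglioma/blastoma hybrid cells (rodent), 1 h after dosing; scintillation counting, loss of signal vs DMSO. Primary screen in duplicate at 25 uM, actives then run in concentration series.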

The target of experiment [11] is rat Somatostatin Receptor (SST), Sstr1 (gene 25033) (UniProt P28646). Briefly: NVS_GPCR_rSST: NovaScreen (NVS) G Protein-Coupled Receptor Assay for rat Somatostatin Receptor (SST) (AID 2283314). In short, it runs like this:
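Rat forebrain membranes; radioligand displacement read by filter-based scintillation counting 1 h after dosing. Primary screen in duplicate at 25 uM. Actives (e.g., 30% inhibition) were rerun as concentration-response to 50 uM max and fitted against DMSO.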

For experiment [12], the target named is rat Gamma-Aminobutyric Acid Type B Receptor (GABBR), Gabbr1 (gene 81657) (UniProt Q9Z0U4). Description: NVS_GPCR_rGABBR: NovaScreen (NVS) G Protein-Coupled Receptor Assay for rat Gamma-Aminobutyric Acid Type B Receptor (GABBR) (AID 2283301). The procedure, abridged: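 Radioligand displacement on rat cortical membranes, 1 h, filter-based scintillation counting. Primary screen at 25 uM in duplicate; compounds passing threshold re-tested in concentration-response up to 50 uM; loss of binding fitted against DMSO.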
rat Gamma-Aminobutyric Acid Type B Receptor (GABBR), Gabbr1 (gene 81657), sequence (Q9Z0U4 whole entry, looked up): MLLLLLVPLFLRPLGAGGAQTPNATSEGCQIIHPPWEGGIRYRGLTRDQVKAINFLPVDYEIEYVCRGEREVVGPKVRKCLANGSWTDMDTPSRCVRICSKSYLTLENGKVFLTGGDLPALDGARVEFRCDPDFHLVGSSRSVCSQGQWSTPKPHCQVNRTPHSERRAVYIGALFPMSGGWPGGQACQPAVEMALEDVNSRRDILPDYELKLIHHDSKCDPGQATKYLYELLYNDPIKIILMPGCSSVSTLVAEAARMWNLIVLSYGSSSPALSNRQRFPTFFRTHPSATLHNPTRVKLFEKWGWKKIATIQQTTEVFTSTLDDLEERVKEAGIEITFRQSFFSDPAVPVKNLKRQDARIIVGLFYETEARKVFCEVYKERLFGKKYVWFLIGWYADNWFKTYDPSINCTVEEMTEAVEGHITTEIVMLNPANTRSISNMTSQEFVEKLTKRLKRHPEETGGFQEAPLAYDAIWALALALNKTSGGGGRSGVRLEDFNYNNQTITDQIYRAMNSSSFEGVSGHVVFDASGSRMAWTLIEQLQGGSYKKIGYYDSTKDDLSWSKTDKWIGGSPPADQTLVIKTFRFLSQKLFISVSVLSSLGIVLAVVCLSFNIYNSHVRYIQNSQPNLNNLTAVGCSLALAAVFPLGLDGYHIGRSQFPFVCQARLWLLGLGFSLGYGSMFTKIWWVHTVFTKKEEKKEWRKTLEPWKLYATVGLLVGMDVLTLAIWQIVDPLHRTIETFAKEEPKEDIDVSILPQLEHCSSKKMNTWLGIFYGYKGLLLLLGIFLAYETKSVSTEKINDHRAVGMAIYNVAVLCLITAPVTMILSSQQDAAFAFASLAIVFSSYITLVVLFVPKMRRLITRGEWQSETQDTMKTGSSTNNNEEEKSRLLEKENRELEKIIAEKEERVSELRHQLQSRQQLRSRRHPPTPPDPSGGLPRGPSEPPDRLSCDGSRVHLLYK

The target of experiment [13] is rat Adrenergic Receptor, Beta (Adrb), Non-selective Binding, Adrb1 (gene 24925) (UniProt P18090). Briefly: NVS_GPCR_rAdrb_NonSelective: NovaScreen (NVS) G Protein-Coupled Receptor Assay for rat Adrenergic Receptor, Beta (Adrb), Non-selective Binding (AID 2283298). In short, it runs like this: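 Non-selective beta-adrenergic radioligand binding in rat cortical membranes, 1 h incubation, filter-based scintillation read-out. Primary screen 25 uM in duplicate; hits retested in concentration-response up to 50 uM, DMSO baseline.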
rat Adrenergic Receptor, Beta (Adrb), Non-selective Binding, Adrb1 (gene 24925), sequence (P18090 whole entry, looked up): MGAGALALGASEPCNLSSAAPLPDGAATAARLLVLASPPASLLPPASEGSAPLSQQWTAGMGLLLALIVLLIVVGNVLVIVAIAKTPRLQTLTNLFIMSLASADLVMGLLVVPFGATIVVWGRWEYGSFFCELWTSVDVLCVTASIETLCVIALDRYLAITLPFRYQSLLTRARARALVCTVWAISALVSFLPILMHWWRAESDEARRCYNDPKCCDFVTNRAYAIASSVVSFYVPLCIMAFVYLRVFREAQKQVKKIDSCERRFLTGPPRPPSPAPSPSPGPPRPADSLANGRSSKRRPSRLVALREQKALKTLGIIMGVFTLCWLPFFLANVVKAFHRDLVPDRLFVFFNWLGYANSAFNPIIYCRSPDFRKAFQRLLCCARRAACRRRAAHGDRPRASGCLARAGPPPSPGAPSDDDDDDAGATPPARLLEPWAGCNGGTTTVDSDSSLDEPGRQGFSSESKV

The next experiment deals with NCBI gene 24521. Description: NVS_IC_rKATPCh: NovaScreen (NVS) Ion Channel Assay for rat Potassium Channel, ATP-Sensitive (KATPCh) (AID 2283319). In short, it runs like this:
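Rat cortical membranes; radioligand binding at ATP-sensitive K channel site, filter-based scintillation counting 2 h after dosing. Single-point duplicate screen at 25 uM, hits rerun in concentration-response up to 50 uM; loss of signal versus DMSO.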

Experiment [14] addresses rat Adrenergic, Alpha 1, Non-selective Receptor (Adra1), Adra1a (gene 29412) (UniProt P43140). Description: NVS_GPCR_rAdra1_NonSelective: NovaScreen (NVS) G Protein-Coupled Receptor Assay for rat Adrenergic, Alpha 1, Non-selective Receptor (Adra1) (AID 2283289). In short, it runs like this:
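Rat forebrain membranes; radioligand displacement read by filter-based scintillation counting 1 h after dosing. Primary screen in duplicate at 25 uM; hits (e.g. ≥30% inhibition) rerun as concentration–response to 50 uM max. Fitted versus DMSO.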

Experiment [15] deals with rat Opioid Receptor, Non-selective Binding, Oprm1 (gene 25601) (UniProt P33535). Briefly: NVS_GPCR_rOpiate_NonSelective: NovaScreen (NVS) G Protein-Coupled Receptor Assay for rat Opioid Receptor, Non-selective Binding (AID 2283318). In short, it runs like this:
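Rat forebrain membranes, cell-free radioligand binding with filter-based scintillation counting, read 1.5 h after dosing. Primary screen in duplicate at 25 uM; actives retested in concentration series. Loss of signal versus DMSO baseline scored.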

Structures are written as SMILES. Results filed as inconclusive are left out. Active and inactive are the calls of the source. Rule for the calls: active = hit-call score of the fitted dose curve at least 0.9, where 1 is the maximum; inconclusive = response in the unintended direction; inactive = score below 0.9.

rat Neurokinin-3 Receptor (NK3), Tacr3 (gene 24808), sequence (P16177 whole entry, looked up): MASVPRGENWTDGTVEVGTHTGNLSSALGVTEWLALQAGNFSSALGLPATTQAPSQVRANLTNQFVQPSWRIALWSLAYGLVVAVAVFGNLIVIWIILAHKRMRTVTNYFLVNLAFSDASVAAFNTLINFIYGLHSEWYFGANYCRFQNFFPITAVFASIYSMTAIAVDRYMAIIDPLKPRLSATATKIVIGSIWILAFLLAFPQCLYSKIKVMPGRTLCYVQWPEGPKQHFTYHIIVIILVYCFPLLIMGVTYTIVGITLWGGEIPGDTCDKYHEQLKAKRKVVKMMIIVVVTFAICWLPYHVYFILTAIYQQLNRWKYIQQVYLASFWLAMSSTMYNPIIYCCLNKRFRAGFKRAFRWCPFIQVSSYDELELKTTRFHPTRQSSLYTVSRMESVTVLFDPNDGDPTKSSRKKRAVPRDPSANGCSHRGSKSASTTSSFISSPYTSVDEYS
Adra2b (gene 24174), sequence (P19328 whole entry, looked up): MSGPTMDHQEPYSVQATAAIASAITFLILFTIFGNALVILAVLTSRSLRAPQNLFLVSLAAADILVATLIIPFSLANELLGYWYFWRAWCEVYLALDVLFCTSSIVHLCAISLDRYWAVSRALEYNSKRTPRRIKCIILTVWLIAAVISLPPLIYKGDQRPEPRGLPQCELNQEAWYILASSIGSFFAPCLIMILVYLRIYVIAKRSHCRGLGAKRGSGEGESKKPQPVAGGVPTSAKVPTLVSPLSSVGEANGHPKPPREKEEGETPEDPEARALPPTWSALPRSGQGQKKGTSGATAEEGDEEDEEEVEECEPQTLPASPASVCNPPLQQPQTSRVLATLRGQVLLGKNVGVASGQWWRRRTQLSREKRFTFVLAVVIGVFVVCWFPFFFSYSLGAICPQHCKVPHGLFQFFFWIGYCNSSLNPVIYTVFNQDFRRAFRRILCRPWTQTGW
rat Adrenergic Receptor, Alpha 2 (Adra2), Non-selective Binding, Adra2a (gene 25083), sequence (P22909 whole entry, looked up): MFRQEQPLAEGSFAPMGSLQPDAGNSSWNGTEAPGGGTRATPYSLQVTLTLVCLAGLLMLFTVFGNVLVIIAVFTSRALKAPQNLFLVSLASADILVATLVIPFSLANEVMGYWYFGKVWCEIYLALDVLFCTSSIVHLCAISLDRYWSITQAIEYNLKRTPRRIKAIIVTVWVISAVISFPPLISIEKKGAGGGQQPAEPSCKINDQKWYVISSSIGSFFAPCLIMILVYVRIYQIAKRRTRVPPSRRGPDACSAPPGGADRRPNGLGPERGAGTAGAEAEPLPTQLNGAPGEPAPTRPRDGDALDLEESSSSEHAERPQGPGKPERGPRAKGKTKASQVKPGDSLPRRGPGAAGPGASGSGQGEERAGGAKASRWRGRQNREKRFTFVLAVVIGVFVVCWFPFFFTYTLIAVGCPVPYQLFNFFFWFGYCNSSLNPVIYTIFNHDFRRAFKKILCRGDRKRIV
human Opioid Receptor Mu (Opiate Mu), OPRM1 (gene 4988), sequence (P35372 whole entry, looked up): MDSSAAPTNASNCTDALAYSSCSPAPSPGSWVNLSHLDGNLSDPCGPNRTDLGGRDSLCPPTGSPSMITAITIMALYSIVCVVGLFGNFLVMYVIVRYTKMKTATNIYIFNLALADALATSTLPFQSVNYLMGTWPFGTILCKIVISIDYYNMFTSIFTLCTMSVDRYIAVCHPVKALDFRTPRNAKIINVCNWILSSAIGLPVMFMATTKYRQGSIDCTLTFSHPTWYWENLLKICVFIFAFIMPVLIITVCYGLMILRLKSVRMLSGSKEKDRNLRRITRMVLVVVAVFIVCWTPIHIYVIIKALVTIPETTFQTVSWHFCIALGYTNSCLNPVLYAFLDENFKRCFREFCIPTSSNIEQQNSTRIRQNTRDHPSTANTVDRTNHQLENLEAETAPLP
rat Neonicotinoid receptor (NNR), Chrna7 (gene 25302), sequence (Q05941 whole entry, looked up): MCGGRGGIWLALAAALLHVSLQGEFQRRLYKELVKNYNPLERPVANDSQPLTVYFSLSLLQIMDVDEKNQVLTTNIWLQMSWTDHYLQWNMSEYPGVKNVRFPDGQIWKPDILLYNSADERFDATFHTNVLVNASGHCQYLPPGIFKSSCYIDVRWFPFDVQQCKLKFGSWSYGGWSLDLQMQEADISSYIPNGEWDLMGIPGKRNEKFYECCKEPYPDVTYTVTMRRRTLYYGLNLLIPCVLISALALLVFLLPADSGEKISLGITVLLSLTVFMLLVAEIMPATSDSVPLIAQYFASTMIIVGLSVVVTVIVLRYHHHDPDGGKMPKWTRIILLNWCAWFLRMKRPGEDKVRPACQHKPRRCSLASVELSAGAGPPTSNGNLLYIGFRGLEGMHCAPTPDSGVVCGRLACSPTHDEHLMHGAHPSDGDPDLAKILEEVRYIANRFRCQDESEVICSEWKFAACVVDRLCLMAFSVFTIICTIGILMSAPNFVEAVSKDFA
rat Histamine Receptor (H3), Hrh3 (gene 85268), sequence (Q9QYN8 whole entry, looked up): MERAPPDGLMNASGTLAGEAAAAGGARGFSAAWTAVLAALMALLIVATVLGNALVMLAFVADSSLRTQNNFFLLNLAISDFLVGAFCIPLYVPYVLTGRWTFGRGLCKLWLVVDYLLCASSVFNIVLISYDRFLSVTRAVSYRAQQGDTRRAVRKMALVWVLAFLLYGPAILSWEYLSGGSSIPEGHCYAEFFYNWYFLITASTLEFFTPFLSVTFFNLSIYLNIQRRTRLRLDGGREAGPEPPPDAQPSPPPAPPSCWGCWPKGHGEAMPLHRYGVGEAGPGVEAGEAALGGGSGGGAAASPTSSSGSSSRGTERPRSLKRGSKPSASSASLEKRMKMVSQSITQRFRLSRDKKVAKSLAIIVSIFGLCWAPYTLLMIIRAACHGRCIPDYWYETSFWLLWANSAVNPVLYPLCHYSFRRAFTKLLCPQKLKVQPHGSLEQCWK
rat Vasopressin 1 Receptor (V1), Avpr1a (gene 25107), sequence (P30560 whole entry, looked up): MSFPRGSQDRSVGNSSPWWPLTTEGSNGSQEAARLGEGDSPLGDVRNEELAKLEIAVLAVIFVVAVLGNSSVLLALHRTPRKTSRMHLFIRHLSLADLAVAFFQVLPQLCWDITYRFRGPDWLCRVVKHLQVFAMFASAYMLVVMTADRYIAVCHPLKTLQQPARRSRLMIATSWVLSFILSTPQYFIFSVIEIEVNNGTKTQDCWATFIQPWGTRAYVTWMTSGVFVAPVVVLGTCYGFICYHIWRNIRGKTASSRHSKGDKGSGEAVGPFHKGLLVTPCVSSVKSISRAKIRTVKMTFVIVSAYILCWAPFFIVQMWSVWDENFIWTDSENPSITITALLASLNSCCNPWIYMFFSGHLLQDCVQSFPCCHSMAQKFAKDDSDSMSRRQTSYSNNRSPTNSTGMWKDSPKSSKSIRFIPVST

Regarding `CC1(C)C(=O)N(Br)C(=O)N1Br`, in experiment [1], the AC50 was 17.1 µM (active). Consider `CCC(C)(C)C(=O)O[C@H]1C[C@@H](C)C=C2C=C[C@H](C)[C@H](CC[C@@H]3C[C@@H](O)CC(=O)O3)[C@H]21`, for which the molecule was classed as inactive in [2] and in experiment [3]. On to `CCCCCCCCCCCCCCCO`, for which the result in experiment [4] was inactive. Turning to `Cc1ccc(N)cc1O`, the molecule was classed as inactive in [5]. `COCCOc1cc2cc(C(=O)NC3CCN(C(C)C)CC3)n(CC(=O)Nc3ccc(Cl)cn3)c2cn1`: the outcome in experiment [6] was inactive. For the same molecule, the AC50 was 14.7 µM (active) in [7], 10.1 µM (active) in [3] and 12.6 µM (active) in experiment [8]. Take `CCOC(=O)CC(CC(=O)OCC)(OC(C)=O)C(=O)OCC`: the molecule was called inactive in [9] and in experiment [10]. `O=C(O)CCN(C1(C(=O)NO)CCCC1)S(=O)(=O)c1ccc(Oc2ccc(F)cc2)cc1`: the molecule was classed as inactive (with Adra2b (gene 24174); in experiment [11]). For `CC(C)CCO`, the outcome in experiment [10] was inactive. `CNCc1ccc(NC(=O)c2c[nH]c3c2C(=O)CCC3)cc1`: the molecule was classed as inactive (in experiment [12]; in the experiment with Adra2b (gene 24174)). As for `CC1=CC(=O)CC(C)(C)C1`, the molecule was called inactive in [13]. `O=C(CCCCCCCCc1cccnc1)N1CCC(C=C(c2ccccc2)c2ccccc2)CC1`: in [2], the AC50 was 24.7 µM (active). Also, the call in experiment [5] was inactive. On to `CCCCCCCCO`, for which, in the experiment with NCBI gene 24521, the molecule was classed as inactive. Consider `CC(=O)OCCC(C)C`, for which, in [3], the outcome was inactive. Turning to `O=C(NS(=O)(=O)/C=C/c1ccccc1)c1ccc(F)cc1Cl`, the result in experiment [10] was inactive. As to `CC(C)=CCCC(C)CCO` (stereo not drawn), the result in experiment [2] was inactive. For the molecule `Cc1ccc(O)cc1`, the outcome in [13] was inactive. Take `CN(C)c1ccc(N=NS(=O)(=O)O)cc1`: the AC50 in [14] is 23.8 µM (active); in [8], 14.6 µM (active); in experiment [15], 31.6 µM (active). Further, the call (in experiment [9]; in the experiment with NCBI gene 24521) was inactive. Consider `COc1ccc(/C=C/S(=O)(=O)NC(=O)c2ccc(C)cc2Cl)cc1`, for which the result in experiment [4] was inactive. Regarding `COc1ccc(-n2nc(C(F)F)cc2-c2ccc(S(C)=O)cc2)cc1` (stereo not drawn), the result (in the experiment with Adra2b (gene 24174); in [9]; in experiment [4]; in [10]) was inactive. On to `On1ccccc1=S`, for which, in experiment [2], the molecule was called inactive. With `CCOc1cccc(-n2cc(C(=O)N3CCN(c4cc(C(=O)O)c5ccccc5c4)CC3)nc2-c2ccc(C)cc2)c1`, the AC50 was 23.8 µM (active) in experiment [2], 8.81 µM (active) in experiment [9] and 21.2 µM (active) with NCBI gene 24521.

A word on the AC50: it is the concentration at which the activity in the assay is half-maximal.
